High-throughput results as filed in PubChem BioAssay.
Compounds with a hit are over-represented: about 4% of the library has one in this group of screens.
Gli-Sufu antag: Gli-Sufu pathway antagonism; hit rate 0.74% among 340,000; Sufu-KO-LIGHT fibroblasts, Gli luciferase reporter luminescence; inhibition, % at 5 µM; AID 588413;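 active = inhibition above about 55%, limit read from the data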;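 note: 0% = DMSO-treated cells and 100% = wells with medium but no cells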
Beta apoptosis: blocks beta cell apoptosis | hit rate 0.8% among 300,000 | AID 435005 | INS-1E cytokine-induced death, ATP luminescence, 48 h; percent of positive-control rescue, neutral wells zero | protection from apoptosis, % (test concentration not listed);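 active = Every replicate reaches about 75%, or at least half do and their mean reaches it too, limit read from the data; inconclusive = At least half of replicates reach the limit but their mean does not; inactive = Under half of replicates reach the limit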;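 note: 0% = cytokine-treated negative control wells and 100% = positive control rescue; higher means more ATP so stronger rescue from cytokine killing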
697 NFkB inh: lowers PMA/ionomycin-induced NF-kB signal in 697 B cells; hit rate 0.33% among 330,000; inhibition, % at 4 µM; 697 B-cell NF-kB luciferase reporter, 16 h; AID 435022; in the data active = inhibition above about 35%
Mdm2 MdmX PPI: disrupts the human Mdm2-MdmX interaction | O15151+Q00987 | SaOS-2 split-luciferase Mdm2/MdmX complementation, luminescence | inhibition, % at 8 µM | hit rate 3% among 330,000 | AID 485346;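 active = inhibition of at least 50% at 8 µM in the primary screen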
Target sequence (O15151 whole entry, looked up): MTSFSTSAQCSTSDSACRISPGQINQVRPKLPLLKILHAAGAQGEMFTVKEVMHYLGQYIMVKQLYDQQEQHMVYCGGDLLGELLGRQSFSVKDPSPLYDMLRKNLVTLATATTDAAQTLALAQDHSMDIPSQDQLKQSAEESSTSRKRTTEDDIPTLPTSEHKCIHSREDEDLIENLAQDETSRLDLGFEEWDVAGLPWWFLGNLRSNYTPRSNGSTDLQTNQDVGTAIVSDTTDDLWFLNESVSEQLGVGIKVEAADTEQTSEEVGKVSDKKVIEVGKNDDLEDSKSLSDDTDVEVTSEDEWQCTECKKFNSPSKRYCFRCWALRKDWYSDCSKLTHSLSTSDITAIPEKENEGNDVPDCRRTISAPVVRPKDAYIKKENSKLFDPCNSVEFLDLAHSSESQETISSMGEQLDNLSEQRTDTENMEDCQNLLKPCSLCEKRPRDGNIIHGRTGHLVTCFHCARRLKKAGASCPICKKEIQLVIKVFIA
Target sequence (Q00987 whole entry, looked up): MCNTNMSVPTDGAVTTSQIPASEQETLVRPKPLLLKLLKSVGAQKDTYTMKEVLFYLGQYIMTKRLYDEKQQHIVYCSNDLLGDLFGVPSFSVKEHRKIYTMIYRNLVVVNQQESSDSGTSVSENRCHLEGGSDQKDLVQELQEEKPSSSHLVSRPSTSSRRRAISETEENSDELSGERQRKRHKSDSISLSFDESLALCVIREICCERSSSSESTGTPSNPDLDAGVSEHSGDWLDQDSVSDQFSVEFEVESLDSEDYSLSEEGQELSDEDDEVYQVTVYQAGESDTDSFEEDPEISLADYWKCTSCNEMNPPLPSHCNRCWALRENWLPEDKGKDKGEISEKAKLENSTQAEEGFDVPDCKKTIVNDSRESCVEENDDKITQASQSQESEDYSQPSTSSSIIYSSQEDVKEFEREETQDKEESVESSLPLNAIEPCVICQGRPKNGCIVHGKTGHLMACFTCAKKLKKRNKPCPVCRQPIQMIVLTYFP
Jurkat NFkB inh: inhibitors of the PMA/ionomycin-induced NF-kB reporter in Jurkat cells; PMA/ionomycin-induced NF-kB luciferase reporter, luminescence; inhibition, % at 4 µM; hit rate 0.53% among 330,000; AID 435003; in the data active = inhibition above about 50%
Mdm2-MdmX conf: confirmation of human Mdm2/MdmX interaction inhibitors | shares compounds with Mdm2 MdmX PPI | Mdm2-MdmX binding, luminescent assay | inhibition, % at 8 µM | hit rate 55% among 10,000 | AID 489028; in the data active = inhibition above about 40%
FLuc counter: counter-screen for Mdm2/MdmX inhibitors: full-length luciferase; inhibition, % at 8 µM; SaOS-2 full-length luciferase counterscreen, luminescence; shares compounds with Mdm2 MdmX PPI; hit rate 77% among 6,200;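 active = mean inhibition at 8 µM reaching about 37%, which flags the compound as non-specific, limit read from the data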;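 note: p53-null SaOS-2 cells with luciferase driven by a doxycycline-inducible promoter; compound on cells about two nights before reading with doxycycline added after day one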
Numbers without * were called inactive; ? = inconclusive; . = not tested or not shown.

SMILES	Gli-Sufu antag	Beta apoptosis	697 NFkB inh	Mdm2 MdmX PPI	Jurkat NFkB inh	Mdm2-MdmX conf	others
Cc1cc(/C=C2\SC(=O)N(C)C2=O)c(C)n1-c1ccc(S(N)(=O)=O)cc1	-4	-6	-12	1	-10	.
CC(=O)Nc1cc(-c2nn(C)c(=O)c3ccccc23)ccc1N1CCOCC1	15	-2	-4	16	-2	.
COc1cc(C(C)=O)ccc1COc1ccc(C(=O)O)cc1OC	2	-13	7	8	-10	.
CCN(CC)S(=O)(=O)c1ccc(OC)c(NC(=O)c2cc3c(=O)n4ccccc4nc3s2)c1	-9	6	24	55*	-7	7
Clc1ccc(CSc2nncn2-c2ccccn2)cc1	-21	-5	-2	3	9	.
O=C(Nc1ccc(NC(=O)C2CCCCC2)nc1)c1cccs1	-7	-6	-31	-30	-74	.
CCC(NC(=O)C(C)NC)C(=O)N1CCCC1C(=O)NC1CCCc2ccccc21 (centres undefined)	44	36	-179	-5	-15	.
COc1ccc(CNCCC(c2ccccc2)c2ccc3c(c2)OCO3)cc1 (centres undefined)	7	85*	17	67*	9	31
CCN(CC)CCN1C(=O)C(=O)/C(=C(/O)c2ccc(S(=O)(=O)N3CCOCC3)cc2)C1c1ccc(C(C)(C)C)cc1 (centres undefined)	1	-3	0	26	-25	.
COc1ccc(NS(=O)(=O)c2ccc(O)c(NS(=O)(=O)c3ccc(NC(C)=O)cc3)c2)cc1	-7	-5	3	7	-5	.
CCC1CN(C(=O)N2CCC(C(=O)NCc3cccc(OC)c3OC)CC2)c2cc(C)ccc2O1 (centres undefined)	29	-2	-27	21	14	.
CC(C)c1ccc(/C=N/NC(=O)c2cc(-c3cccc([N+](=O)[O-])c3)n[nH]2)cc1	1	4	-4	51*	-1	17
O=C(Nc1ccc(Cl)c(Cl)c1)Nc1nnc(CC2=CCCCC2)s1	44	84*	-43	89*	-2	27
CCOC(=O)c1sc2nc(CSc3ccccc3)nc(NCCN(C)C)c2c1C	16	12	1	51*	1	16
CCc1nnc(NC(=O)C2CCN(S(=O)(=O)c3ccc(C)cc3)CC2)s1	-2	-7	17	53*	13	-2
CCCCCCSc1cc(-c2nc3cc(C)ccn3c2NC2CCCCC2)ccc1OC	21	9	5	6	-5	.
COc1cc(C2c3c(n[nH]c3C)C(=O)N2c2ccc(C)cc2)ccc1O (centres undefined)	7	4	1	69*	10	72*	FLuc counter=51*
N=c1c(C(=O)NC2CCCCC2)cc2c(=O)n3ccccc3nc2n1Cc1ccccc1	15	11	27	25	38	.
Brc1ccc2ncnc(NCc3ccccc3)c2c1	43	56	-20	84*	36	81*	FLuc counter=53*
CC1(C)Oc2ccc3ccc(=O)oc3c2/C(=C/Nc2ccc(O)cc2)C1=O	-3	-15	-11	55*	0	25
O=C(CN(Cc1ccccc1)S(=O)(=O)c1ccc(F)cc1)NCc1ccccn1	-12	-4	-15	-3	-1	.
N#CC1=C(N)NC(SCc2ccc(F)cc2)=C(C#N)C12CCCCC2	12	7	-14	59*	44	60*	FLuc counter=72*
COC(=O)C1=C(C(=O)OC)[C@@H]2N(C)c3ccccc3[C@@]23C[C@@H](C(=O)OC)N(C(=O)c2ccc(Br)cc2)C3=N1	-15	-17	13	68*	7	17
O=C(Nc1ncc(S(=O)(=O)c2ccc([N+](=O)[O-])cc2)s1)c1ccc2ccccc2c1	20	26	-3	71*	7	32
N/C(=N\OCc1ccc([N+](=O)[O-])cc1)c1ccncc1	-46	-9	-11	3	-33	.
SMILES	Gli-Sufu antag	Beta apoptosis	697 NFkB inh	Mdm2 MdmX PPI	Jurkat NFkB inh	Mdm2-MdmX conf	others
Oc1cc(-c2cccnc2)cc2cccnc12	29	11	-1	76*	0	50*	FLuc counter=14
Cc1cccc(/C(N)=N/OC(=O)N2CCOCC2)c1	-12	6	-42	86*	-20	49*	FLuc counter=105*
COc1cc(OC)c(C(=O)O/N=C(\N)c2ccc(C)cc2)cc1OC	-2	-8	-13	69*	3	43*	FLuc counter=104*
COc1ccc2oc(=O)c(-c3csc(Nc4ccc(O)cc4)n3)cc2c1	16	-6	3	54*	6	19	FLuc counter=133*
COc1cc(Cl)cc(C=O)c1OCC(=O)O	1	-3	-23	-3	-29	.
CN(C)S(=O)(=O)c1ccc(NC(=O)/C=C/c2ccccc2Cl)cc1	-17	0	-28	-3	-24	.
COc1ccccc1N(CC(=O)N1CCOCC1)S(C)(=O)=O	-9	-6	-14	-7	5	.
Cc1cc(F)ccc1S(=O)(=O)Nc1ccccc1C(=O)Nc1ccccc1-c1nc2ccccc2[nH]1	13	116*	12	96*	-13	92*	FLuc counter=51*
Cc1cc(=O)c(C(=O)OC(C)C(=O)NC(N)=O)nn1-c1ccc(Cl)cc1 (centres undefined)	13	-1	-3	2	-8	.
CN1CCN(c2ccccc2NC(=O)c2ccc(-c3ccc(Cl)c(Cl)c3)o2)CC1	24	30	-2	58*	7	23
Cn1c(CO)c(-c2ccccc2)c2cc([N+](=O)[O-])ccc21	-2	-8	-5	24	13	.
O=[N+]([O-])c1ccc(-c2nc(Nc3ccc(O)cc3)c3ccccc3n2)cc1	14	8	-3	70*	-29	28
Cc1cc(C)nc(NC(=O)CN2C(=O)c3ccccc3S2(=O)=O)n1	-4	.	-15	-5	-1	.
COc1cc(/C=C2\SC(=S)N(CCC(=O)N3CCCCC3)C2=O)cc(OC)c1OC	29	-50	16	68*	15	43*	FLuc counter=63*
Cn1cccc1-c1cc(C(=O)N/N=C/c2cc(Br)ccc2O)[nH]n1	44	21	0	74*	46	78*	FLuc counter=26
O=C(NC1CCN(S(=O)(=O)c2cccc(F)c2)CC1)c1cccc(F)c1	-9	-4	-2	-1	-2	.
O=C1/C(=C/c2ccccc2[N+](=O)[O-])COc2ccccc21	-7	-11	-7	98*	17	45*	FLuc counter=3
CC(C)(CNC(=O)c1cc([N+](=O)[O-])ccc1N1CCC(Cc2ccccc2)CC1)N1CCOCC1	15	1	3	15	13	.
CC(C)NC(=O)c1ccc(CN2CCC(Cc3ccccc3)CC2)cc1	30	6	-2	9	7	.
